Test results published in PubChem BioAssay (EPA / NIEHS).
Active and inactive are the calls of the source. How the source made its calls: active means hit-call score of the fitted dose curve at least 0.9, where 1 is the maximum; inactive means score below 0.9.

Assays:
[1] = APR_HepG2_NuclearSize_72hr: Apredica 72-hour HepG2 Assay for Nuclear Size (AID 2282925); conditions: high-content imaging, actives raise or lower the signal
Procedure, shortened: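 HepG2 cells were exposed to compounds at ten concentrations from 0.39 to 200 uM (duplicate, 0.5% DMSO final) for 72 hr. After fixation in 3.7% formaldehyde, nuclei were stained with Hoechst 33342 (2 ug/mL) and imaged at 20x.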

[2] = ATG_CRE_CIS: Attagene CIS-FACTORIAL HepG2 Assay for human cAMP Responsive Element (CRE) binding protein 3 (AID 2282926); conditions: HepG2 CRE cis-reporter, Attagene multiplexed mRNA; actives raise or lower the signal
Procedure, shortened: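 HepG2 cells transiently transfected with cis-element-driven multiple reporter transcription units; CRE reporter mRNA measured 24 h after dosing by RT-PCR, 6-FAM labelling, HpaI digestion and capillary electrophoresis. Bidirectional fit versus DMSO baseline.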

[3] = molecular target: CCAAT/enhancer-binding protein beta (Homo sapiens) (UniProt P17676); assay: ATG_C_EBP_CIS: Attagene CIS-FACTORIAL HepG2 Assay for human CCAAT/Enhancer Binding Protein (C/EBP) beta (AID 2282927); conditions: HepG2 Attagene cis-factorial transcription factor reporter; actives raise or lower the signal
Sequence of CCAAT/enhancer-binding protein beta (Homo sapiens) (P17676 whole entry, looked up): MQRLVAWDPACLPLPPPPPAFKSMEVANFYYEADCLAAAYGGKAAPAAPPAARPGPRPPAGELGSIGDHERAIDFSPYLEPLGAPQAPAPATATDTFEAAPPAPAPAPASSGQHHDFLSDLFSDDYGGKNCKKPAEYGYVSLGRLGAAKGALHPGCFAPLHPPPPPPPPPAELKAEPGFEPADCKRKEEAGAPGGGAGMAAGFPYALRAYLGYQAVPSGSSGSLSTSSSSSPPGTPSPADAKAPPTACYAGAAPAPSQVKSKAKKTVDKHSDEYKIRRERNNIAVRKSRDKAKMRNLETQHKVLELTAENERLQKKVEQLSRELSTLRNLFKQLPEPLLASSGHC
Procedure, shortened: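 RT-PCR/capillary electrophoresis fluorescence of reporter mRNA, 24 h post-dose, in HepG2 cells carrying transfected cis-promoter reporter units. Bidirectional curve fitting against DMSO baseline captures gain or loss of signal.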

[4] = ATG_CMV_CIS: Attagene CIS-FACTORIAL HepG2 Assay for human CMV (Internal Marker) (AID 2282928); conditions: HepG2 CMV promoter reporter, transcription factor profiling; actives raise or lower the signal;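 further: endpoint acts as a background internal control marker rather than a target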
Procedure, shortened: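 Endogenous transcription factor activity read in HepG2 via transfected cis-promoter reporter units. After 24 h dosing, reporter mRNA measured by RT-PCR/capillary electrophoresis; gain or loss of signal fit relative to DMSO.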

[5] = ATG_DR4_LXR_CIS: Attagene CIS-FACTORIAL HepG2 Assay for human Liver X Receptor (LXR), DR4 submotif (AID 2282929); conditions: HepG2 Attagene DR4 cis-reporter, mRNA transcription; actives raise or lower the signal
Procedure, shortened: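 DR4 cis-reporter in HepG2, 24 h exposure. Detection: RT-PCR, 6-FAM labelling, CE fragment analysis. Endpoint fitted bidirectionally, DMSO = baseline.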

[6] = molecular target: Aryl hydrocarbon receptor (Homo sapiens) (UniProt P35869); assay: ATG_Ahr_CIS: Attagene CIS-FACTORIAL HepG2 Assay for human Aryl Hydrocarbon Receptor (Ahr) (AID 2282930); conditions: HepG2 AhR cis-factorial reporter transcription; actives raise or lower the signal
Sequence of Aryl hydrocarbon receptor (Homo sapiens) (P35869 whole entry, looked up): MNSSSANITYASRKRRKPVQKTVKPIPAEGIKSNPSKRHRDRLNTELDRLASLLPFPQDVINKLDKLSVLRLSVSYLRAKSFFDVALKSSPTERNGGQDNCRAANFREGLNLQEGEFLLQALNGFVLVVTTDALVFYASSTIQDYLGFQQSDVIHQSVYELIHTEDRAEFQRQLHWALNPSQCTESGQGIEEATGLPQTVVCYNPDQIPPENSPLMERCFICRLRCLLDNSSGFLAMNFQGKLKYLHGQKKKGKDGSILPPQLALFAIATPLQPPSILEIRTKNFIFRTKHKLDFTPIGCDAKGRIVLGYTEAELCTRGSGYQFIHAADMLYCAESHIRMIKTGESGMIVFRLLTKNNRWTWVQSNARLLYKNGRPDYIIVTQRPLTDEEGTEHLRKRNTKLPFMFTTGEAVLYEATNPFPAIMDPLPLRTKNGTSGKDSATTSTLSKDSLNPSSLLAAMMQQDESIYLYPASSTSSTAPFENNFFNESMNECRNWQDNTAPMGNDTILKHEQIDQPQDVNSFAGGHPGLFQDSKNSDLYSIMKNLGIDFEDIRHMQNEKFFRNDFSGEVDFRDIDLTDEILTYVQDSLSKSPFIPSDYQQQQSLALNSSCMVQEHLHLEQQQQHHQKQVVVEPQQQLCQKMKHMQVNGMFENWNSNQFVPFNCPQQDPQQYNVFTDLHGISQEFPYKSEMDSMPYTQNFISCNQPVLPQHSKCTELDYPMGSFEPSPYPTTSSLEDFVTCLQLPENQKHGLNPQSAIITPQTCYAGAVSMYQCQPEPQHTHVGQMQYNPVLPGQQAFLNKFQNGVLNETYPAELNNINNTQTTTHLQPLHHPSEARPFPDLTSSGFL
Procedure, shortened: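 HepG2 cells transiently transfected with cis-element-driven multiplexed reporter transcription units; endogenous transcription factor activity measured as reporter mRNA 24 h after dosing. RT-PCR, 6-FAM labelling, HpaI digestion, capillary electrophoresis; bidirectional fitting versus DMSO baseline.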

[7] = ATG_AP_1_CIS: Attagene CIS-FACTORIAL HepG2 Assay for human Activator Protein 1 (AP-1) (AID 2282931); conditions: HepG2 Attagene cis-factorial AP-1 reporter mRNA; actives raise or lower the signal
Procedure, shortened: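 Cis-regulated reporter units transiently expressed in HepG2 report endogenous transcription-factor activity. Signal: reporter mRNA at 24 h, via RT-PCR and fluorescent capillary electrophoresis. Endpoint derived by bidirectional fitting, DMSO as negative control.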

[8] = ATG_AP_2_CIS: Attagene CIS-FACTORIAL HepG2 Assay for human Activator Protein 2 (AP-2) (AID 2282932); conditions: HepG2 AP-2 cis-reporter, Attagene transcription factor profiling; actives raise or lower the signal
Procedure, shortened: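 Bidirectional curve fitting against DMSO was applied to reporter mRNA signals from HepG2 cells 24 h after dosing. Cis-promoter reporter units, transiently transfected, were read by RT-PCR plus capillary electrophoresis.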

[9] = ATG_BRE_CIS: Attagene CIS-FACTORIAL HepG2 Assay for human Bone Morphogenetic Protein (BMP) Response Element (BRE) (AID 2282933); conditions: HepG2 BMP response element reporter, Attagene transcription factor profiling; actives raise or lower the signal
Procedure, shortened: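 Endogenous transcription factor activity read in transiently transfected HepG2 cells after 24 h chemical exposure. Bidirectional curve fitting against DMSO; readout is reporter transcript level by RT-PCR with capillary electrophoresis of labelled products.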

[10] = molecular target: Transcription factor E2F1 (Homo sapiens) (UniProt Q01094); assay: ATG_E2F_CIS: Attagene CIS-FACTORIAL HepG2 Assay for human E2F Transcription Factor 1 (AID 2282935); conditions: HepG2 Attagene cis-reporter, E2F reporter RNA transcripts; actives raise or lower the signal
Sequence of Transcription factor E2F1 (Homo sapiens) (Q01094 whole entry, looked up): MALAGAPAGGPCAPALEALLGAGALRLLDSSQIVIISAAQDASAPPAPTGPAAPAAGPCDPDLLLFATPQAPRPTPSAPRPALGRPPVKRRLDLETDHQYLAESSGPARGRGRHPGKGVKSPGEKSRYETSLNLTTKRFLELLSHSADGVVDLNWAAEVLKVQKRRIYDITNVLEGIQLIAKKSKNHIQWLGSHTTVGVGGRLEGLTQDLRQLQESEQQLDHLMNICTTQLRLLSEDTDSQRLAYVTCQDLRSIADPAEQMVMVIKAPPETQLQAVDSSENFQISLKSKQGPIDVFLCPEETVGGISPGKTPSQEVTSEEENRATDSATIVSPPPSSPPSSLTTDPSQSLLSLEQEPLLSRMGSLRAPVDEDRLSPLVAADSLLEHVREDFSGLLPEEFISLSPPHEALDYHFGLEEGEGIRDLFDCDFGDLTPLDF
Procedure, shortened: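 Multiplexed cis-reporter assay: HepG2, transient transfection, 24 h dosing, mRNA quantitation by labeled RT-PCR and CE.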

[11] = ATG_E_Box_CIS: Attagene CIS-FACTORIAL HepG2 Assay for human Enhancer Box (E-box) (AID 2282936); conditions: HepG2 E-box cis-reporter transcription, actives raise or lower the signal
Procedure, shortened: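 Multiplexed CIS reporter system in transiently transfected HepG2 cells measures native transcription factor activity. Reporter RNA after 24 h exposure is profiled by RT-PCR-capillary electrophoresis.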

[12] = ATG_M_61_CIS: Attagene CIS-FACTORIAL HepG2 Assay for M61 Transcription Factor (Internal Marker) (AID 2282937); conditions: HepG2 Attagene CIS-FACTORIAL M61 internal marker reporter; actives raise or lower the signal
Procedure, shortened: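 Background-control endpoint: HepG2 cells with cis-regulated reporter constructs, 24 h exposure, reporter mRNA detected via fluorescent primer extension and capillary electrophoresis; values from bidirectional fitting with DMSO baseline.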

[13] = ATG_EGR_CIS: Attagene CIS-FACTORIAL HepG2 Assay for human Early Growth Response 1 (EGR1) (AID 2282938); conditions: HepG2 Attagene CIS-FACTORIAL EGR reporter mRNA; actives raise or lower the signal
Procedure, shortened: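 Endpoint derived by bidirectional fitting versus DMSO vehicle. Method: cis-promoter reporter units transfected into HepG2, 24 h dosing, RNA isolation, RT-PCR with 6-FAM primer extension and HpaI digestion, then capillary electrophoresis fluorescence detection.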

[14] = ATG_M_19_CIS: Attagene CIS-FACTORIAL HepG2 Assay for M19 Transcription Factor (Internal Marker) (AID 2282939); conditions: HepG2 Attagene CIS-FACTORIAL M19 internal marker reporter; actives raise or lower the signal
Procedure, shortened: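 Internal marker readout, fitted in both directions against DMSO, from HepG2 cells carrying transfected cis-element reporter constructs; RT-PCR and capillary electrophoresis of reporter mRNA after 24 h exposure.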

[15] = ATG_ERE_CIS: Attagene CIS-FACTORIAL HepG2 Assay for Estrogen Response Element (ERE) (AID 2282940); conditions: HepG2 ERE cis-reporter, Attagene RNA transcript; actives raise or lower the signal
Procedure, shortened: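 After 24 h compound treatment, RNA from transfected HepG2 cells was reverse-transcribed, reporter cDNA PCR-amplified, FAM-labelled, HpaI-cut and resolved by capillary electrophoresis. ERE-driven cis reporter transcripts reflect endogenous factors; gain or loss scored against DMSO.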

[16] = ATG_Ets_CIS: Attagene CIS-FACTORIAL HepG2 Assay for human Erythroblast Transformation Specific (ETS) (AID 2282941); conditions: HepG2 ETS cis-reporter transcription, actives raise or lower the signal
Procedure, shortened: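 Steps: transfect HepG2 with multiple reporter units; treat compound 24 h; isolate RNA, DNase-treat, reverse-transcribe; PCR-amplify, label with 6-FAM, digest with HpaI; separate by capillary electrophoresis. Activity fitted both directions versus DMSO.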

[17] = molecular target: Hepatocyte nuclear factor 3-beta (Homo sapiens) (UniProt Q9Y261); assay: ATG_FoxA2_CIS: Attagene CIS-FACTORIAL HepG2 Assay for human Forkhead box A2 (FOXA2) (AID 2282942); conditions: HepG2 cis-reporter transcription factor activity, 24 h; actives raise or lower the signal
Sequence of Hepatocyte nuclear factor 3-beta (Homo sapiens) (Q9Y261 whole entry, looked up): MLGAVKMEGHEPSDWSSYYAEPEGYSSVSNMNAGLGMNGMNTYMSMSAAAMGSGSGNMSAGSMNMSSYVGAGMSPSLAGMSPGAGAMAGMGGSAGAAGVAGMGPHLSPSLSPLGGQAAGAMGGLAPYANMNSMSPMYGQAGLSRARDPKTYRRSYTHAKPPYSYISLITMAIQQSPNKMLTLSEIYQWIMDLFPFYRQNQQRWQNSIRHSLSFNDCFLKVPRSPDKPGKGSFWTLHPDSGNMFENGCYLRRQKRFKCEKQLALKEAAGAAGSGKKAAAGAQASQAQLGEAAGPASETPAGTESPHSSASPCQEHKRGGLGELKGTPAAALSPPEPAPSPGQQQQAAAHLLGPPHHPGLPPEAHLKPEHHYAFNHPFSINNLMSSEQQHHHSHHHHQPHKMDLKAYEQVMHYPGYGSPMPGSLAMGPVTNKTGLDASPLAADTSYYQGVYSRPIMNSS
Procedure, shortened: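 Measured: reporter mRNA induction or loss in HepG2 transiently carrying multiple cis-regulated reporter units, 24 h after dosing. Quantified by RT-PCR plus capillary electrophoresis, normalised to DMSO.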

[18] = ATG_FoxO_CIS: Attagene CIS-FACTORIAL HepG2 Assay for human Forkhead box O (FoxO) (AID 2282943); conditions: HepG2 Attagene cis-reporter, FoxO element, mRNA; actives raise or lower the signal
Procedure, shortened: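 HepG2 cells transiently transfected with cis-promoter-driven multiple reporter transcription units; 24 h after chemical dosing, reporter mRNA quantified by RT-PCR, fluorescent primer extension, HpaI digestion and capillary electrophoresis. Bidirectional fitting versus DMSO baseline.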

[19] = ATG_GATA_CIS: Attagene CIS-FACTORIAL HepG2 Assay for human GATA Binding Protein (AID 2282944); conditions: HepG2 GATA cis-element reporter, Attagene multiplex mRNA; actives raise or lower the signal
Procedure, shortened: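 Reporter transcripts from a GATA cis-regulated unit, among multiplexed reporters in transfected HepG2 cells, were measured by RT-PCR with capillary electrophoresis after 24 h dosing. Induction or loss scored relative to DMSO.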

[20] = molecular target: Retinoic acid receptor alpha (Homo sapiens) (UniProt P10276); assay: ATG_DR5_RAR_CIS: Attagene CIS-FACTORIAL HepG2 Assay for human Retinoic Acid Receptor Alpha (RARE), DR5 submotif (AID 2282934); conditions: HepG2 Attagene cis-factorial RARE DR5 reporter, mRNA; actives raise or lower the signal
Sequence of Retinoic acid receptor alpha (Homo sapiens) (P10276 whole entry, looked up): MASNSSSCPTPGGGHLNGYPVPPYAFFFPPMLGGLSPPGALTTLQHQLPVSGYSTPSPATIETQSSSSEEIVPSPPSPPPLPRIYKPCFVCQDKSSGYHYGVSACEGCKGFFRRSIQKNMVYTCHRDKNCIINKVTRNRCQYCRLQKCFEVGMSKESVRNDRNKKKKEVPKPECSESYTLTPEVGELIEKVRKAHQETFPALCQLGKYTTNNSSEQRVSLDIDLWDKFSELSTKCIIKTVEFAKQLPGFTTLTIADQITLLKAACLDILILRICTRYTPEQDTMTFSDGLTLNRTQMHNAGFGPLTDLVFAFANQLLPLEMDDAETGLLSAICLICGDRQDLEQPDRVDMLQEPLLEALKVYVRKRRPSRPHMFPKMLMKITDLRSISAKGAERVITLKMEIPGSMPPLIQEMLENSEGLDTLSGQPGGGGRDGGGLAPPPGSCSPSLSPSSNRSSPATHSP
Procedure, shortened: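 HepG2 cells transiently transfected with multiplexed reporter units under cis (DR5 RARE) promoters, so endogenous transcription factor activity is measured. After 24 h compound exposure, reporter mRNA is quantified by RT-PCR with fluorescent labelling and capillary electrophoresis; bidirectional fitting versus DMSO.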

Measured: AC50

OC(Cn1cncn1)(Cn1cncn1)c1ccc(F)cc1F
not listed: [20]
inactive: all other assays above

OC(CCl)CCl
not listed: [13] | [20]
inactive: all other assays above

Nc1ccn([C@@H]2O[C@H](CO)[C@@H](O)[C@@H]2O)c(=O)n1
active: [1] 39.4 nM | [15] 6.66 µM
not listed: [13]
inactive: all other assays above

O=C(O)c1ccc2c(c1)nc(C(=O)NC1CCN(C3CC3)CC1)n2Cc1cc(-c2ccc(Cl)s2)on1
not listed: [20]
inactive: all other assays above

CC[C@H](C)C(=O)O[C@H]1C[C@H](O)C=C2C=C[C@H](C)[C@H](CC[C@@H](O)C[C@@H](O)CC(=O)O)[C@H]21
active: [6] 68.4 µM
not listed: [13]
inactive: all other assays above

CCCCCCOC(=O)CC(CC(=O)OCCCCCC)(OC(=O)CCC)C(=O)OCCCCCC
inactive: all assays above

CC(C)CC(C)O (centres undefined)
inactive: all assays above
